One assay has as its target Furin (Homo sapiens) (UniProt P09958). In words: Furin counterscreen qHTS for Zika virus inhibitors (AID 1347149). Note: nearly all actives have a fitted effect of over 70% in size. Note: potency is the fitted concentration of half-maximal effect. The essentials:
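Fluorogenic cleavage of BOC-RVRR-AMC (2 microM final, Km ~15 µM) was monitored (ex 340, em 450 nm) at 37C after 15 min RT preincubation of 5 nM furin with compounds in HEPES pH 7.0 buffer with CaCl2 and Triton X-100. Percent inhibition was fitted to a 4-parameter Hill curve.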

Assay [1] can be described thus: Vero cells viability qHTS for Zika virus inhibitors (AID 1347167). The essentials: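 Cells seeded at 2.5 x 10^5 cells/mL in DMEM with 4% FBS and attached overnight at 37 degrees C, then exposed to compound for 24 to 48 hours. Viability read as ATP content by CellTiter Glo luminescence.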
(Quantitative high-throughput screening tests each substance at several concentrations.)

The nature of assay [2]: Primary qHTS for inhibitors of La Crosse Virus (LACV) - induced cell death in SH-SY5Y cells (AID 1508616).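 Note: top concentration of the series differs between compounds; higher means more rescue of cells from virus-induced death.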 The gist of the method:
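SH-SY5Y cells (6000/well) plated 24 h, then given compounds by pin transfer and LACV at 0.01 MOI for 6 days at 37C. Viability measured by ATPLite luminescence, normalized to infected DMSO and uninfected DMSO.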

Assay [3] is described as follows: Primary qHTS for small molecule stabilizers of the endoplasmic reticulum resident proteome: Secreted ER Calcium Modulated Protein (SERCaMP) assay (AID 1508630). The gist of the method:
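GLuc-SERCaMP-expressing SH-SY5Y cells, pretreated 16 h with compound, are challenged with thapsigargin to empty ER calcium stores; after 4 h, coelenterazine is added directly to the medium and luminescence is imaged.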

For assay [4], the system named is Zika virus NS2B-NS3 protease (linked). The experiment in a line: 384 well plate NINDS AMC confirmatory qHTS for Zika virus inhibitors (AID 1347163). Note: potency is the fitted concentration of half-maximal effect; nearly all actives have a fitted effect of over 50% in size. The gist of the method: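 Linked NS2B-NS3 protease (final 5 nM, 30 nM or 60 nM) was preincubated with compounds (final up to 1 mM) for ~15 minutes. Ac-VKTGKR-AMC substrate (final 30 microM) then reacted for 25 minutes at room temperature in the dark. Fluorescence (ex 355/em 460 nm) was normalized to no-enzyme and no-inhibitor controls.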

The subject of assay [5] is Zika virus NS2B-NS3 protease. The experiment in a line: Primary screen GU AMC qHTS for Zika virus inhibitors (AID 1347154). Note: nearly all actives have a fitted effect of over 70% in size. The essentials:
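Unlinked Zika NS2B hydrophilic domain–NS3 protease complex at 25 nM in 10 mM Tris-HCl pH 8.0, 0.01% Tween 20, with an AMC peptide substrate. Fluorescence change (340/450 nm) over 15 min at room temperature, normalized to controls, fitted to 4-parameter Hill.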

Assay [6] is described as follows: NCATS anti-infectives library activity on HEK293 viability as a counter-qHTS vs the C. elegans viability qHTS (AID 1745854).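 Note: HEK293 cells exposed to compounds for 24 hr before the viability read.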 The essentials: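 HEK293 cells (1,500/well) exposed 24 hr at 37C to 1:5 titrations, up to 41.7 uM final; counter-screen to a C. elegans viability qHTS. Viability by CellTiter-Glo luminescence after 10 min at room temperature; digitonin as control.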

The test system of a further assay is NIH3T3. The experiment in a line: qHTS assay to identify novel small-molecules to repurpose for Merkel cell carcinoma treatment (AID 1296009). Note: potency is the fitted concentration of half-maximal effect; nearly all actives have a fitted effect of over 60% in size. The note with it: MCC and control cell lines, CellTiter-Glo viability, 72 h; series mostly up to 9.27 µM. The essentials: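 Cells were treated for 72 hr at 37 degree celsius with compounds in 8- or 11-point dose response. Viability was read by CellTiter-Glo luminescence, normalized to no-cell (cytotoxicity) and DMSO controls.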

Assay [7] has as its system Zika virus NS2B-NS3 protease (linked construct). The experiment in a line: 384 well plate NINDS Rhodamine confirmatory qHTS for Zika virus inhibitors (AID 1347164).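 Note: fluorescence from protease cleavage of Ac-LKRR-rhodamine 110 substrate; nearly all actives have a fitted effect of over 65% in size.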 Note: potency is the fitted concentration of half-maximal effect. The gist of the method: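 Fluorescence at 485/538 nm was measured 25 minutes after adding 10 microM Ac-LKRR-Rd substrate, in the dark at room temperature. The protease (5, 30 or 60 nM final) had been preincubated ~15 minutes with compound; aprotinin as control.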

A short description of assay [8]: Tertiary RLuc qRT-PCR qHTS assay for Zika virus inhibitors (AID 1347169). Note: potency is the fitted concentration of half-maximal effect; nearly all actives have a fitted effect of over 55% in size. The gist of the method:
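Orthogonal cell-based readout: luminescence measured 1-1.5 hrs after adding live-cell Renilla substrate to Vero cells that had been infected with ZIKV-RLuc (MOI 1-2) post-compound, incubated 48-72 hrs at 37 degrees C.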

The nature of assay [9]: S16 Schwann cell viability assay (CellTiter-Glo assay) (AID 624031). Note: nearly all actives have a fitted effect of over 70% in size. The gist of the method: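 Native S16 Schwann cells (rat), serum-containing medium, overnight attachment then 24 h drug exposure at 37 °C/5% CO2. CellTiter-Glo ATP signal; normalized to cell-free and vehicle wells.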
In general terms: ATP-based viability assays read luminescence as a measure of living cells.

Assay [10] in a line: S16 Schwann cell PMP22 intronic element firefly luciferase assay (AID 624032). Note: nearly all actives have a fitted effect of over 30% in size. The essentials: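 Rat S16 Schwann cells stably carrying firefly luciferase driven by a PMP22 intronic element, in 10% FBS, treated 24 h at 37 C. ONE-Glo luminescence normalized to PTC124 control and DMSO (0%); curves classed by r2, magnitude and activity.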
The nature of assay [11]: qHTS profiling for inhibitors of Plasmodium falciparum proliferation (AID 504749). Note: potency is the fitted concentration of half-maximal effect; nearly all actives have a fitted effect of over 60% in size. Particulars: P. falciparum in erythrocytes, SYBR Green DNA, 72 h. The gist of the method: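 P. falciparum-infected erythrocytes (0.3% parasitemia, 2.5% hematocrit) incubated with compound 72 h at 37 C, 5% CO2. Parasite DNA detected by SYBR Green after lysis, overnight at room temperature; normalised to 0.29 uM artemisinin and DMSO.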

The nature of assay [12]: Confirmatory screen NINDS Rhodamine qHTS for Zika virus inhibitors (AID 1347161). Note: potency is the fitted concentration of half-maximal effect; nearly all actives have a fitted effect of over 60% in size. The gist of the method:
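In 10 mM Tris-HCl pH 8.0 containing 0.01% Tween 20, linked NS2B-NS3 protease (25 nM final) is exposed to test compounds for 15 min. Cleavage of 1.5 microM Rhodamine110 substrate is tracked by fluorescence over 15 min.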

Assay [13] relates to Zika virus NS2B-NS3 protease (unlinked complex). The experiment in a line: Confirmatory screen GU AMC qHTS for Zika virus inhibitors (AID 1347153).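 Note: enzyme at 25 nM with substrate at 10 µM below its Km of 18.3 µM; potency is the fitted concentration of half-maximal effect; nearly all actives have a fitted effect of over 70% in size.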 The gist of the method: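 Compounds were preincubated 15 min at room temperature with 25 nM noncovalent NS2B-NS3 protease at pH 8.0; AMC substrate added at 10 microM and 15-min fluorescence gain (340/450 nm) converted to percent inhibition, fitted 4-parameter.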

Assay [14] addresses Ubiquitin carboxyl-terminal hydrolase 1 (Homo sapiens) (UniProt O94782). The experiment in a line: Inhibitors of USP1/UAF1: Pilot qHTS (AID 504865).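 Note: rhodamine fluorescence freed from ubiquitin-rhodamine substrate followed over time; top concentration of the series differs between compounds; nearly all actives have a fitted effect of over 35% in size.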 The gist of the method: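 Deubiquitinase activity followed as kinetic rhodamine fluorescence release from 150 nM Ub-Rho. 1 nM USP1/UAF1 with compound, after 15 min room-temperature preincubation, in HEPES pH 7.8 buffer containing TCEP, EDTA, BSA and Tween-20.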

Where “and” joins values, the source holds several entries; their conditions need not be identical. Equal entries are not always repeated. Records with an inconclusive call do not appear. Calls of active or inactive are those of the source. Calls come from the whole dose curve; as a rule, active = well fitted curve in the direction sought with a large enough effect; inconclusive = small, poorly fitted or top-dose-only effect, or another doubt; inactive = no such curve, though single readings can be large; an effect the other way counts as inactive or inconclusive.

Chain of Furin (Homo sapiens) (P09958 whole entry, looked up): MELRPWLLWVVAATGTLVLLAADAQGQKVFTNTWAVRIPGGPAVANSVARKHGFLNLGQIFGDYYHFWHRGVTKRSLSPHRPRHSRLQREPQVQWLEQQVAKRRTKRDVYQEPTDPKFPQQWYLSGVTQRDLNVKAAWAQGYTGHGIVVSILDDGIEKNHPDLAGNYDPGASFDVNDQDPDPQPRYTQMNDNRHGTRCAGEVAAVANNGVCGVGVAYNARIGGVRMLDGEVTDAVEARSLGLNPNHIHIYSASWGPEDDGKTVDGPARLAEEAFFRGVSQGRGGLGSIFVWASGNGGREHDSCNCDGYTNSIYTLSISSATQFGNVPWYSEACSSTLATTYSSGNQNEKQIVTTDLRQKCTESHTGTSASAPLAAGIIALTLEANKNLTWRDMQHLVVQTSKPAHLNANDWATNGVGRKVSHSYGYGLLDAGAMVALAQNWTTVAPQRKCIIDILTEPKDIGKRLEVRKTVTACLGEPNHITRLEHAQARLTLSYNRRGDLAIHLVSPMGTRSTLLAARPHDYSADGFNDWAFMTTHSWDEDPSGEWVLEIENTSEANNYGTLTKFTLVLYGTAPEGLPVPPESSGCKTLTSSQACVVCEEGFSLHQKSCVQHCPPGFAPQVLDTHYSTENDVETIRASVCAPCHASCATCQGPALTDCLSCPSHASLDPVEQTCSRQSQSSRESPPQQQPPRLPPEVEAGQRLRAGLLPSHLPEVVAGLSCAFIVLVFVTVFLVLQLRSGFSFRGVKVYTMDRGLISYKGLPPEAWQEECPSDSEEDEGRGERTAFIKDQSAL
Chain of Ubiquitin carboxyl-terminal hydrolase 1 (Homo sapiens) (O94782 whole entry, looked up): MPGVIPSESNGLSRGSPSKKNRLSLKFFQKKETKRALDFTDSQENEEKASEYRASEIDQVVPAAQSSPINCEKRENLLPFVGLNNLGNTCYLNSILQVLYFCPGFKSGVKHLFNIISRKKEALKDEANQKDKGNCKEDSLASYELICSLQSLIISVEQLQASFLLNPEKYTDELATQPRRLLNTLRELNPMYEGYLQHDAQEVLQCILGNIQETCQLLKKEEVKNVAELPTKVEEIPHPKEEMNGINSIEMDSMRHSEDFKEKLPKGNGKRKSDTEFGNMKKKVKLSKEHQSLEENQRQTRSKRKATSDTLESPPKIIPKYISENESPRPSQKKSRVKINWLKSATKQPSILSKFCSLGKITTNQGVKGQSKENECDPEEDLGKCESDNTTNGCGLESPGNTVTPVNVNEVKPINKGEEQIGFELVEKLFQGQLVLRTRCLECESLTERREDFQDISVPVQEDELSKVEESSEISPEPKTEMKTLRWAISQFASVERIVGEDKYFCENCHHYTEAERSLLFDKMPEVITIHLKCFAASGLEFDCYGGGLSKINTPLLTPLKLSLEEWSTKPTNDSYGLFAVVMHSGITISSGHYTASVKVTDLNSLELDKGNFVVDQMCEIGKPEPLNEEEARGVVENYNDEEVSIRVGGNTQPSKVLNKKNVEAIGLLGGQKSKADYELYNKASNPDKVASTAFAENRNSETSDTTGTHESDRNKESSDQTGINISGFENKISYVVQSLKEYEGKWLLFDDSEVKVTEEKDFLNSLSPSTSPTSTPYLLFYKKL

In the case of `CS(=O)(=O)c1ccc(-c2cn3ccccc3n2)cc1`, the Potency with Furin (Homo sapiens) is 5.39 µM (active). Also, the Potency result in assay [1] and in assay [3] was “inactive” each time. In addition, in assay [2], the compound was called inactive.
Regarding `CN(Cc1ccc(C(=O)O)cc1)c1ccc(OCc2c(-c3c(Cl)cccc3Cl)noc2C2CC2)nc1C(F)(F)F`, the Potency with Furin (Homo sapiens) was 9.61 µM (active); in [4], 3.98 µM (active). The Potency result in [1] was “inactive”.
Consider `Nc1nc(NCC2CCC(CNS(=O)(=O)c3cccc4ccccc34)CC2)nc2ccccc12` (stereo not drawn), for which the Potency entry in assay [5] was “inactive”.
In the case of `N#C[C@@H]1C[C@@H]2C[C@@H]2N1C(=O)[C@@H](N)C12CC3CC(CC(O)(C3)C1)C2`, in assay [6], the compound was classed as inactive.
`O=C(c1ccc(F)c(F)c1Nc1ccc(I)cc1F)N1CC(O)([C@@H]2CCCCN2)C1`: in the assay with NIH3T3, the Potency is 9.2 µM (active).
As to `Nc1ccc(N)c([N+](=O)[O-])c1`, the result in [2] was inactive.
Regarding `CN(C)CC(=O)Nc1ccc2[nH]c(=O)c3ccccc3c2c1`, in assay [6], the result was inactive.
With `CCN(CC)c1ccc(C(=C2C=CC(=[N+](CC)CC)C=C2)c2cc(S(=O)(=O)O)ccc2S(=O)(=O)[O-])cc1`, the Potency result in [5] was “inactive”. For the same compound, the outcome in [2] was inactive.
Take `CC[C@H](C)[C@H]1O[C@]2(CC[C@@H]1C)C[C@@H]1C[C@@H](C/C=C(\C)[C@@H](O[C@H]3C[C@H](OC)[C@@H](O[C@H]4C[C@H](OC)[C@@H](O)[C@H](C)O4)[C@H](C)O3)[C@@H](C)/C=C/C=C3\CO[C@@H]4[C@H](O)C(C)=C[C@@H](C(=O)O1)[C@]34O)O2`: the Potency result in assay [7] and in [1] was “inactive” throughout. The Potency in assay [8] was 41.5 nM (active) and 2.62 µM (active).
Regarding `O=C(CC1NCCC[C@H]1O)Cn1cnc2cc(Br)c(Cl)cc2c1=O` (stereo partly drawn), in assay [9], the call was inactive. Further, the Potency result in assay [10] was “inactive”. The Potency in assay [11] (parasite line A) is 2 µM (active); in [11] (parasite line B), 3.55 µM (active).
With `CC(=O)N1c2ccc(-c3ccc(C(=O)O)cc3)cc2C(Nc2ccc(Cl)cc2)CC1C` (stereo not drawn), the Potency entry with Furin (Homo sapiens) is “inactive”. Moreover, the Potency in assay [12] is 12.4 µM (active); in assay [7], 70.8 µM (active); in [8], 93 nM (active).
`O=C(O)c1ccc(O)c2ncc(N3CCCN(CCc4cccc5ccccc45)CC3)cc12`: the Potency is 49.4 µM (active) in assay [13], 13.9 µM (active) in [12], 3.55 µM (active) in [7] and 6580 nM (active) in [8]. The Potency entry in [1] was “inactive”.
On to `Clc1ccccc1CNCC1CCC(CNCc2ccccc2Cl)CC1` (stereo not drawn), for which the Potency result in [14], in assay [5] and in assay [3] was “inactive” throughout.
